Assay [1] addresses Cell division control protein 42 homolog (Homo sapiens) (UniProt P60953). Briefly: inhibition of fluorescent GTP binding to constitutively active Cdc42 – biochemical, multiplex bead flow cytometry, Bodipy-FL-GTP, dose response (AID 1333;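 active = fitted half-maximal concentration within the tested dose range, moderate curve steepness, a statistically real signal drop, and little compound fluorescence or tag-binding interference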).
Assay [2] has the same target. Briefly: inhibition of fluorescent GTP binding to wildtype Cdc42 – biochemical, multiplex bead flow cytometry, Bodipy-FL-GTP, dose response (AID 1334;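 active = fitted half-maximal concentration within the tested range, moderate curve steepness, significant signal drop, and little compound fluorescence or bead-linkage interference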). The following applies: bead-based flow cytometry, Bodipy-FL-GTP binding to GST-Cdc42; at 100 µM (top of the series) unless noted. (In general: In flow cytometry, cells or beads pass a laser one at a time.)
The target in assay [3] is GTPase HRas (Homo sapiens) (UniProt P01112). Briefly: Ras wt fluorescent GTP loading blockade – biochemical, wildtype, multiplex bead flow cytometry, dose response (AID 1335). The note with it: bead-based flow cytometry, Bodipy-GTP binding to GST-Ras; at 100 µM (top of the series) unless noted.
The subject of assay [4] is Ras-related protein Rab-7a (dog), GTP binding. Briefly: blockers of fluorescent GTP binding to Rab7 – biochemical, wildtype, multiplex bead flow cytometry, dose response (AID 1336; call rule not given here).
In assay [5] the target is Ras-related C3 botulinum toxin substrate 1 (Homo sapiens) (UniProt P63000). Briefly: inhibition of wildtype Rac1 nucleotide loading – biochemical, multiplex bead flow cytometry, dose response (AID 1340;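 active = dose curve with midpoint inside tested range, moderate steepness, plateau gap beyond fit error, low compound glow and bead-link interference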). The following applies: GST-Rac1 beads, Bodipy-FL-GTP binding; at 100 µM (top of the series) unless noted.
In assay [6] the target is GTPase HRas (Homo sapiens) (UniProt P01112). Put plainly: blockade of GTP loading onto mutant Ras – biochemical, activated mutant, multiplex bead flow cytometry, dose response (AID 1341;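 active = dose-response curve with midpoint inside the tested range, moderate steepness, significant amplitude and little compound fluorescence or bead-attachment interference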;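 note: GST-tagged constitutively activated Ras mutant immobilized on beads and multiplexed with other GTPases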).

For part of these data: Potency and affinity values are given separately. Calls of active or inactive are those of the source.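 Rule for the calls, unless noted: active = fitted half-maximal concentration within 10 nM to 100 µM, steepness 0.5 to 2, significant signal drop, low assay interference; inactive = the rest.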

Chain of Cell division control protein 42 homolog (Homo sapiens) (P60953 whole entry, looked up): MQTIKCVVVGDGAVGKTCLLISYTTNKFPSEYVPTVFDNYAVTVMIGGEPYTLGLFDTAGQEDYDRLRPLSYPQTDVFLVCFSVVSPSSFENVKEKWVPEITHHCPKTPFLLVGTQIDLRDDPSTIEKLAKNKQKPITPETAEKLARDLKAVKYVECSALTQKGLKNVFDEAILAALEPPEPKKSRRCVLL
Chain of GTPase HRas (Homo sapiens) (P01112 whole entry, looked up): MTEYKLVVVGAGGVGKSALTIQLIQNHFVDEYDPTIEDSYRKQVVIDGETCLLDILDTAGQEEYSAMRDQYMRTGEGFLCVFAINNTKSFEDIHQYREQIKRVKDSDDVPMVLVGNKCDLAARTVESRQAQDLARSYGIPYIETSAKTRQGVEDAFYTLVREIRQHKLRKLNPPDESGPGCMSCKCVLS

Regarding `O=C(O)c1ccc(N2C(=O)/C(=C/c3ccc(-c4ccc([N+](=O)[O-])cc4)o3)C=C2c2ccccc2)cc1`, the compound was called inactive in assay [1], in assay [4] and in assay [6]. In assay [2], the fluorescence, percent of control (lower = inhibition) amounted to 33.9%. Further, the GTP binding, percent of control in assay [3] stood at 77.4%. This compound returned a GTP binding signal, raw median fluorescence (lower = inhibition) (MCF (arbitrary fluorescence units)) in assay [5] of 179.

Regarding `C/C(=N\Nc1cc(C)nc(-c2ccccc2)n1)c1cccc([N+](=O)[O-])c1`, the outcome in assay [1], in assay [4] and in assay [6] was inactive. For the same compound, in assay [2], the fluorescence, percent of control (lower = inhibition) is 33.6%. The compound further came in with a GTP binding, percent of control in assay [3] of 77.8%. Further, the GTP binding signal, raw median fluorescence (lower = inhibition) (MCF (arbitrary fluorescence units)) in assay [5] worked out at 193.

Consider `CCn1cc(C(=O)OCC(=O)c2cc(C)n(-c3cccc(C(F)(F)F)c3)c2C)c(=O)c2ccc(C)nc21`, for which the compound was called inactive in assay [1], in assay [4] and in assay [6]. For the same compound, the fluorescence, percent of control (lower = inhibition) in assay [2] worked out at 37.1%. This compound registered a GTP binding, percent of control in assay [3] of 57.8%. For the same compound, in assay [5], the GTP binding signal, raw median fluorescence (lower = inhibition) (MCF (arbitrary fluorescence units)) came to 137.

Consider `Cc1ccc(-c2ccc(/C=C(\C#N)C(=O)Nc3cc(C)nn3-c3ccccc3)o2)cc1`, for which the call in assay [1], in assay [4] and in assay [6] was inactive. Moreover, the fluorescence, percent of control (lower = inhibition) in assay [2] amounted to 226%. In addition, the GTP binding, percent of control in assay [3] is 182%. In assay [5], this compound showed a GTP binding signal, raw median fluorescence (lower = inhibition) (MCF (arbitrary fluorescence units)) of 498.

On to `O=C(NC1CCCCC1)c1noc2c1CCCCC2`, for which the compound was classed as inactive in assay [1], in assay [4] and in assay [6]. Further, the fluorescence, percent of control (lower = inhibition) in assay [2] came out at 34.3%. The compound further had a GTP binding, percent of control in assay [3] of 80.9%. The compound also yielded a GTP binding signal, raw median fluorescence (lower = inhibition) (MCF (arbitrary fluorescence units)) in assay [5] of 252.

For `COc1ccccc1CCNCc1ccc(C(=O)O)s1`, the result in assay [1], in assay [4] and in assay [6] was inactive. The fluorescence, percent of control (lower = inhibition) in assay [2] was 63%. The compound further yielded a GTP binding, percent of control in assay [3] of 88.4%. Further, in assay [5], the GTP binding signal, raw median fluorescence (lower = inhibition) (MCF (arbitrary fluorescence units)) worked out at 34.1.

As for `Cc1cc2ccccn2c1C(=O)c1ccc(Cl)c([N+](=O)[O-])c1`, the outcome in assay [1], in assay [4] and in assay [6] was inactive. Also, the fluorescence, percent of control (lower = inhibition) in assay [2] amounted to 38.8%. Further, the GTP binding, percent of control in assay [3] was 86.1%. Further, the GTP binding signal, raw median fluorescence (lower = inhibition) (MCF (arbitrary fluorescence units)) in assay [5] came out at 216.

Turning to `CSc1nc2ccc(NC(=O)C3CC(=O)N(Cc4ccco4)C3)cc2s1` (stereo not given), the compound was called inactive in assay [1], in assay [4] and in assay [6]. Also, the fluorescence, percent of control (lower = inhibition) in assay [2] amounted to 34%. In assay [3], this compound returned a GTP binding, percent of control of 75.3%. This compound also yielded a GTP binding signal, raw median fluorescence (lower = inhibition) (MCF (arbitrary fluorescence units)) in assay [5] of 195.

As for `Cc1ccc(C)c(NC(=S)NNC(=O)c2cc3c(s2)CCC(C)C3)c1` (stereo not given), the compound was called inactive in assay [1], in assay [4] and in assay [6]. In addition, in assay [2], the fluorescence, percent of control (lower = inhibition) amounted to 49.9%. In assay [3], the GTP binding, percent of control stood at 67.1%. The GTP binding signal, raw median fluorescence (lower = inhibition) (MCF (arbitrary fluorescence units)) in assay [5] amounted to 176.

In the case of `Cc1ccc(S(=O)(=O)Cc2ccc(C(=O)N3CCN(c4cc(C)ccc4C)CC3)o2)cc1`, the call in assay [1], in assay [4] and in assay [6] was inactive. The fluorescence, percent of control (lower = inhibition) in assay [2] came to 35%. Further, the GTP binding, percent of control in assay [3] was 59.9%. Also, the GTP binding signal, raw median fluorescence (lower = inhibition) (MCF (arbitrary fluorescence units)) in assay [5] came to 0.

As to `O=c1[nH]c(=O)c2nnc(N/N=C\c3ccc(O)cc3)nc2[nH]1`, the call in assay [1], in assay [4] and in assay [6] was inactive. The fluorescence, percent of control (lower = inhibition) in assay [2] worked out at 32.2%. In assay [3], this compound had a GTP binding, percent of control of 69.1%. Besides, the GTP binding signal, raw median fluorescence (lower = inhibition) (MCF (arbitrary fluorescence units)) in assay [5] was 147.

For the compound `O=C(c1nnsc1S(=O)(=O)c1ccc(Cl)cc1)N1CCOCC1`, the compound was classed as inactive in assay [1], in assay [4] and in assay [6]. In assay [2], the fluorescence, percent of control (lower = inhibition) came to 39.7%. Moreover, the GTP binding, percent of control in assay [3] stood at 77.4%. This compound displayed a GTP binding signal, raw median fluorescence (lower = inhibition) (MCF (arbitrary fluorescence units)) in assay [5] of 289.

Take `Cn1c(O)c(C2=c3ccccc3=NC2=O)[nH]c1=S`: the compound was classed as inactive in assay [1], in assay [4] and in assay [6]. Moreover, in assay [2], the fluorescence, percent of control (lower = inhibition) was 37.9%. The GTP binding, percent of control in assay [3] turned out to be 83.1%. Moreover, the GTP binding signal, raw median fluorescence (lower = inhibition) (MCF (arbitrary fluorescence units)) in assay [5] is 214.

As to `CCN(CC)S(=O)(=O)c1cc([N+](=O)[O-])ccc1N=Nc1c(O)[nH]c2ccccc12`, the call in assay [1], in assay [4] and in assay [6] was inactive. The fluorescence, percent of control (lower = inhibition) in assay [2] stood at 82.9%. The compound further yielded a GTP binding, percent of control in assay [3] of 87.4%. In addition, the GTP binding signal, raw median fluorescence (lower = inhibition) (MCF (arbitrary fluorescence units)) in assay [5] turned out to be 351.

Turning to `Cc1cccc(CSCc2ccc(C(=O)O)o2)c1`, the compound was classed as inactive in assay [1], in assay [4] and in assay [6]. Moreover, the fluorescence, percent of control (lower = inhibition) in assay [2] is 58.1%. In assay [3], this compound returned a GTP binding, percent of control of 86.9%. Also, the GTP binding signal, raw median fluorescence (lower = inhibition) (MCF (arbitrary fluorescence units)) in assay [5] turned out to be 28.5.

(Values after PubChem BioAssay.)
